This is an account of results in PubChem BioAssay AID485272 (The Scripps Research Institute Molecular Screening Center, 2010).

About 1,300 (0.39%) of roughly 330,000 compounds were called active. The sample as a whole holds a higher share of actives than the screen did. Unmarked numbers belong to inactive results.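 The calls were made as follows: active = percent inhibition above a cutoff equal to the mean of all tested compounds plus 3 SD (cut at about 15% in these data); inactive = the rest.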

Protein-arginine deiminase type-4 (Homo sapiens), sequence (Q9UM07 whole entry, looked up): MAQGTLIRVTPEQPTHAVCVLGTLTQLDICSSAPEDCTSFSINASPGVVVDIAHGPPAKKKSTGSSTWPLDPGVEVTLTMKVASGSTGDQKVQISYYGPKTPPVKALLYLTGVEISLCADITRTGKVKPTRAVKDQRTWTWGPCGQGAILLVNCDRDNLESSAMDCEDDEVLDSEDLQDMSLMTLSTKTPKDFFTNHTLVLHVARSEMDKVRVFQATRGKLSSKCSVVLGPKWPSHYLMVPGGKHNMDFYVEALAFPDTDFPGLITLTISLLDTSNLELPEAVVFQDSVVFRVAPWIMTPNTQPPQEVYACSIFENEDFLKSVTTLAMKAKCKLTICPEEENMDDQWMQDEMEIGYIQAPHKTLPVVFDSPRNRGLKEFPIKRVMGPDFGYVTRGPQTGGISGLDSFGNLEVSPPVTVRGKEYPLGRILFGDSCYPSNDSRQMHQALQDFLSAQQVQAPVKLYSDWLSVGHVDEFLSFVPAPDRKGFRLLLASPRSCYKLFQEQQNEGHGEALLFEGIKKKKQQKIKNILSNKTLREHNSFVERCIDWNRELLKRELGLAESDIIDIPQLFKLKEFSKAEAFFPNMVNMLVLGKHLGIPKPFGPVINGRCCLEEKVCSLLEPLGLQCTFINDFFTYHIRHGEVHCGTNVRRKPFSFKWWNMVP

The assay has as its target Protein-arginine deiminase type-4 (Homo sapiens) (UniProt Q9UM07). As to the kind of experiment: protein arginine deiminase 4 enzyme blockade – biochemical, fluorescence polarization, 1536-well format, primary screen (AID 485272).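 Also: 0% = PAD4 with RCA probe and DMSO and 100% = probe without PAD4.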 Particulars: recombinant PAD4, RCA probe fluorescence polarization; at 6.36 µM; active compounds read high. A general note: Fluorescence polarisation rises when a labelled molecule tumbles more slowly, as on binding a larger partner.
Broadly, the inhibition is the change of the read-out against control, counted positive when it falls. Regarding `O=C1CCCC2=C1C(c1cccs1)n1nc(SCc3ccccc3)nc1N2` (centres undefined), the inhibition was -0.55%.

As for `Cc1ccc(Nc2ccccc2N)cc1`, the inhibition is -6.09%.

Regarding `CC(C)N(Cc1ccccc1)C(=O)COC(=O)c1ccccc1SCC(=O)N1CCCC1`, the inhibition is -1.69%.

For the compound `CC(C)(C)NC(=O)NC(=O)COC(=O)C1(C)CC1(Cl)Cl` (centres undefined), the inhibition is -0.93%.

For the compound `Cc1nc2ccc(NC(=O)C(F)(F)F)cc2o1`, the inhibition is 27.5% (active).

Consider `O=C(CN1CCCCCC1)Nc1ccc(Cl)cc1F`, for which the inhibition is -5.26%.

Regarding `COc1cc(C(F)(F)F)nc2c(Br)c(C(C)(C)C)nn12`, the inhibition was -1.55%.

Take `Cc1c(NC(=O)Nc2ccccc2Cl)sc(=S)n1C`: the inhibition is -3.79%.

Turning to `COc1ccc([C@H]2CC(=O)C=C(c3ccc(CO)cc3)C2)cc1`, the inhibition is 1.09%.

On to `CCOCC(=O)NCc1ccc2c(c1)cc(C)n2C`, for which the inhibition is 6.21%.

Take `COc1cc2ccccc2cc1C(=O)Nc1ccc(N2CCOCC2)cc1`: the inhibition is 7.08%.

On to `COC(=O)c1noc(C)c1-c1ccnn1C(=O)c1ccc(Cl)cc1`, for which the inhibition is -7.73%.

As for `O=C1CN(C(=O)CN2C(=O)NC3(CCCCC3)C2=O)c2ccccc2N1`, the inhibition is 1.47%.

On to `COc1ccc(-c2nc(CS(=O)CC(=O)NCc3ccccn3)c(C)o2)cc1` (centres undefined), for which the inhibition was 30.3% (active).

Take `Cc1ccc(F)cc1NC(=O)Cc1nn(C)c(=O)c2ccccc12`: the inhibition was -6.33%.

Consider `CC(NC(=O)c1cc(=O)[nH]c2ccccc12)c1ccc(F)cc1F` (centres undefined), for which the inhibition is -7%.

Consider `CCCCNC(=O)Nc1c(C)cc(SC#N)cc1C`, for which the inhibition was 39.1% (active).

Consider `Cc1nn(C(=O)c2ccoc2C)c(N)c1-c1ccccc1`, for which the inhibition was 17.4% (active).

As to `CC(C)Cc1nc(Nc2ccc(S(=O)(=O)N3CCCC3)cc2)c2nnn(Cc3ccccc3)c2n1`, the inhibition is -3.06%.

Regarding `COC(=O)c1cc(NC(=O)c2cc(C(C)(C)C)nn2Cc2cccc(C)c2)ccc1N1CCOCC1`, the inhibition is 2.9%.

As to `Cc1ccc2c(c1)N(C(=O)CCC(=O)NCc1cccnc1)CCO2`, the inhibition is -2.36%.

On to `CC(C)c1nc(CNC(=O)CC2C(=O)NCCN2Cc2ccoc2)cs1` (centres undefined), for which the inhibition was 5.06%.

For the compound `O=C1CCN(Cc2ccc([N+](=O)[O-])cc2)CCN1[C@H](CO)Cc1ccccc1`, the inhibition is -1.9%.

Turning to `CC(=O)c1ccc(S(=O)(=O)NCc2nnnn2-c2ccccc2)cc1`, the inhibition was 7.61%.

As for `COc1ccccc1CNC(=O)C1CCN(S(C)(=O)=O)CC1`, the inhibition is 3.16%.

As for `Cc1c(C(=O)Nc2cccc(Cl)c2)cn2c(nc3ccccc32)c1C#N`, the inhibition is -8.49%.

For `COc1cc(C(=O)NCc2cc3cc(Cl)ccc3n2C)cc(OC)c1OC`, the inhibition is 0.12%.

As for `CCN(C(=O)CSc1nc(N)cc(=O)[nH]1)C1CCS(=O)(=O)C1` (centres undefined), the inhibition is -0.69%.

As for `COC(=O)c1ccc(CN2CCCC(C(=O)Nc3cccc(-n4cnnn4)c3)C2)cc1` (centres undefined), the inhibition is -3.14%.

As for `Cc1ccc(S(=O)(=O)N(CC(=O)Nc2cccnc2)c2ccc(Br)cc2)cc1`, the inhibition is 1.31%.

`CCOc1c(Br)cc(/C=C2\C(=O)N(CCC#N)N=C2C)cc1OC`: the inhibition is 57.8% (active).

For the compound `CCOc1[nH]n(-c2ccc(Cl)cc2)c(=O)c1C=Nc1ccc(O)cc1`, the inhibition is 26.1% (active).

In the case of `O=c1[nH]n(-c2ccc([N+](=O)[O-])cc2)c(=O)c2ccccc12`, the inhibition is 31.3% (active).

`Cn1c(NC(=O)c2ccccc2)nc2ccccc21`: the inhibition is -1.36%.

For the compound `Cc1nc(Cl)c2oc3ccccc3c2n1`, the inhibition was 15.3% (active).

`COc1ccc(N(CC(=O)NC2CCCCCCC2)S(=O)(=O)c2c(C)nn(C)c2C)cc1`: the inhibition is -21.2%.

With `C=CCOc1c(Br)cc(/C=N\n2nnnc2N)cc1OC`, the inhibition was -3.76%.

As for `CONc1nc2nonc2nc1NOC`, the inhibition was -1.87%.

For the compound `Cc1nn(Cc2ccccc2)c2c1C(c1ccccc1)C(C#N)=C(N)O2` (centres undefined), the inhibition is -0.16%.

As to `CCOC(=O)C1CCN(C(=O)CC2C(=O)N(Cc3ccccc3)C(C)c3nc4ccccc4n32)CC1` (centres undefined), the inhibition is -2.42%.

On to `CCCCC[C@@H]1C=C(C(=O)O)[C@H](c2ccc(C#N)cc2)N1S(=O)(=O)c1ccc(C)cc1`, for which the inhibition was 0.94%.

For the compound `CC(C)=C1C2CCC1C1C(=O)N(NC(=O)c3ccco3)C(=O)C21` (centres undefined), the inhibition is -4.39%.

With `Cc1ccn2cc(-c3nonc3C)cc2c1`, the inhibition was 15.3% (active).

`O=C(Cc1ccc2c(c1)CCCC2)Nc1ccccc1Cl`: the inhibition is 1.33%.

Consider `O=C(CCNS(=O)(=O)c1ccc(Br)s1)NCc1ccccc1Cl`, for which the inhibition is -0.29%.

In the case of `O=C(Cn1c2[n+](c3ccc(C(F)(F)F)cc31)CCCCC2)Nc1c(F)cccc1F`, the inhibition is -5.07%.

`CC(=O)n1c(C=Nc2ccccc2)c(O)c2ccccc21`: the inhibition was -8.69%.

As to `CN(C)S(=O)(=O)c1cccc(-c2nn(-c3ccccc3)cc2/C=C2\SC(=S)N(CC(=O)O)C2=O)c1`, the inhibition was 29.1% (active).

Turning to `COc1ccc(C)cc1Nc1nc(C)nc2c1oc1ccccc12`, the inhibition is 1.33%.

Take `COc1ccc(CCNS(=O)(=O)c2cc3c(cc2C)NC(=O)CO3)cc1OC`: the inhibition was -1.01%.

For `COCCCNC(NC(=O)c1ccc(C)cc1)C(Cl)(Cl)Cl` (centres undefined), the inhibition is -2.56%.

`CCc1ccc(NC(=O)NC(C)c2ccc3c(c2)OCO3)cc1` (centres undefined): the inhibition is -1.12%.

Turning to `CCOC(=O)CN(C(=O)COc1nc(C)cc(C)c1C#N)c1ccc(Cl)cc1`, the inhibition is 5.17%.

For the compound `COc1ccc(C2NC(=S)NC3=C2CCc2ccccc23)cc1OC` (centres undefined), the inhibition was 19.6% (active).

On to `CCC(CO)Oc1cc(NC(=O)c2cccc3ccccc23)c2ncn(C(C)C)c2c1` (centres undefined), for which the inhibition was -7.37%.

As to `O=C1COc2ccc(S(=O)(=O)Nc3ccc(OC(F)(F)F)cc3)cc2N1`, the inhibition was -0.73%.

In the case of `O=C(CSc1nc2ccccc2c(=O)n1-c1ccc(F)cc1)NC1CC1`, the inhibition was 1.54%.

With `CC(C)CC(=O)NC(=S)Nc1ccc(F)cc1F`, the inhibition is -0.18%.

Consider `O=C(CN1CCCCCC1)Nc1ccc(Br)cc1Br`, for which the inhibition is 129% (active).

With `O=c1oc2ccc(C#CC3(O)CCCCC3)cc2cc1-n1cc(-c2ccsc2)nn1`, the inhibition was 2.6%.

In the case of `O=C(Cc1c(F)cccc1Cl)Nc1ncc([N+](=O)[O-])s1`, the inhibition was -0.75%.

`CCOC(=O)c1c(C)[nH]c(C2=NNC(=NC(C)COC)SC2)c1C` (centres undefined): the inhibition was -4.38%.

Take `O=C(NNC(=O)c1cccc(S(=O)(=O)Nc2ccc(Cl)cc2)c1)c1ccc(=O)[nH]c1`: the inhibition is 0.33%.

As to `CC(C)C(C)(C#N)NC(=O)CSc1nncn1-c1ccccc1` (centres undefined), the inhibition is -0.3%.

As to `COc1ccc(CCNC(=S)NC(=O)/C=C/c2ccc(C)cc2)cc1OC`, the inhibition was 0.57%.

For the compound `Cc1cc(C(=O)CSc2nc(N)cc(=O)[nH]2)c(C)n1-c1cccc(F)c1`, the inhibition is 3.24%.

For the compound `O=C(NCCCN1CCN(c2ccc(F)cc2)CC1)Nc1ccc([N+](=O)[O-])cc1`, the inhibition is -8.31%.

Take `COc1ccc(CNC(=O)COc2cccnc2[N+](=O)[O-])cc1`: the inhibition is 1.13%.

For `CN(C)c1ccc(NC(=O)c2ccncc2)c2ccccc12`, the inhibition is -9.99%.

Turning to `COc1cccc(NC(=O)NCCN2CCCCC2)c1`, the inhibition was -0.52%.

Consider `COc1ccc(S(=O)(=O)N(CC(=O)NCc2ccco2)c2ccc(F)cc2)cc1`, for which the inhibition was -1.25%.

For the compound `CN(C)c1ccc(N/C=C/C(=O)C(F)(F)F)cc1`, the inhibition is 38.9% (active).

On to `Cn1c(Nc2cccc(Cl)c2)nc2ccccc21`, for which the inhibition was 22.6% (active).

As to `COc1ccc(C(=O)Nc2nc(-c3ccc(S(=O)(=O)N4CCOCC4)cc3)cs2)cc1`, the inhibition is 17.5% (active).

As for `OC1CSc2nc3ccccc3n2C1` (centres undefined), the inhibition is -1.87%.

Consider `COc1cccc(NC(=O)C2C(c3ccccc3)C2(Cl)Cl)c1` (centres undefined), for which the inhibition is -7.27%.

As for `Cc1ccc(-n2[nH]c(C)c(/C=N/NC(=O)c3cccc([N+](=O)[O-])c3)c2=O)cc1C`, the inhibition is -0.65%.

For the compound `CCc1nnc(SCc2cccc(F)c2)nc1CC`, the inhibition was 24.2% (active).

Turning to `CCOc1ccc(S(=O)(=O)N2CCCCC2)cc1NC(=O)CN1CCCC1c1cccs1` (centres undefined), the inhibition was -0.57%.

With `Cc1ccc2[nH]c(C(=O)O)c(NC(=O)c3ccccc3[N+](=O)[O-])c2c1`, the inhibition is 4.63%.

Regarding `CCCc1cc(=O)[nH]c(SCC(=O)c2cc(C)n(CCC)c2C)n1`, the inhibition is 1.34%.

Consider `O=C(O)COCC(=O)NCc1csc2ccc(Cl)cc12`, for which the inhibition was -2.02%.

For the compound `Clc1ccc(-c2cc(COc3ccccc3)no2)cc1Cl`, the inhibition was -0.83%.

Take `CCCc1cc(=O)[nH]c(SCC(=O)Nc2ccc(S(=O)(=O)N3CCCC3)cc2)n1`: the inhibition was 5.78%.

With `COc1cnn(-c2ccc([N+](=O)[O-])cc2)c(=O)c1Cl`, the inhibition is 3.88%.

For the compound `NC(N)=N/N=C/c1ccc(OCc2ccc(Cl)cc2Cl)cc1`, the inhibition is -4.09%.

As for `Cc1nnsc1S(=O)(=O)Cc1ccccc1Cl`, the inhibition is -3.79%.

As to `Oc1ccc(N=Cc2c(O)ccc3ccccc23)cc1`, the inhibition was 69.9% (active).

In the case of `O=S(=O)(Cc1cc(Cl)nc(-c2cccnc2)n1)c1ccccc1`, the inhibition was -1.95%.
